PubChem BioAssay (NCATS)
“And” between values parts separate entries of the source, which are not always exact repeats. Equal entries are not always repeated. Records with an inconclusive call do not appear. The source made the active and inactive calls. The call rests on the fitted dose curve; in most records, active means well fitted curve in the direction sought with a large enough effect; inconclusive means small, poorly fitted or top-dose-only effect, or another doubt; inactive means no such curve, though single readings can be large; an effect the other way counts as inactive or inconclusive.

Legend:
[1] = biological target: Cellular tumor antigen p53 (Homo sapiens) (UniProt P04637); test: Primary qHTS for small molecule compounds that upregulate eGFP-tagged delta133p53alpha (in N-terminal) cells. (AID 2060322); conditions: NCI-H358 eGFP-delta133p53alpha fluorescence, 24 h; activation: hits give high values; further: nearly all actives have a fitted effect of over 75% in size; further: potency means the concentration at half of the fitted maximal effect;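 on activation: series mostly up to about 56 µM; 0% = DMSO vehicle and 100% = reference activator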
Chain of Cellular tumor antigen p53 (Homo sapiens) (P04637 whole entry, looked up): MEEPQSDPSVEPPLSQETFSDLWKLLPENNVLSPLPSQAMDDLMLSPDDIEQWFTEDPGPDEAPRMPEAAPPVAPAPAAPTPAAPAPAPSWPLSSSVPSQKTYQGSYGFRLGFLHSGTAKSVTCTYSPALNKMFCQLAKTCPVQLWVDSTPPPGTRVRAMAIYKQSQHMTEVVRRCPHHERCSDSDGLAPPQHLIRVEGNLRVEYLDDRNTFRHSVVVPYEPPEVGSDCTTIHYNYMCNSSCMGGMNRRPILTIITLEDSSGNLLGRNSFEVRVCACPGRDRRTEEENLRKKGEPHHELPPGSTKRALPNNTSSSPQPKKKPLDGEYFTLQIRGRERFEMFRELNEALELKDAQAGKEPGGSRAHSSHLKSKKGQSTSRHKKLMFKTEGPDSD
Procedure, shortened: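 NCI-H358 cells pre-induced 24 h with 10 ng/ml doxycycline to express N-terminal eGFP-delta133p53alpha, then dosed 24 h at 37C without doxycycline; fixed, Hoechst-stained, GFP intensity by laser scanning cytometry, normalized to DMSO (0%) and 57.5 uM 5-azacytidine (100%).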

[2] = biological target: Aldehyde dehydrogenase, mitochondrial (Homo sapiens) (UniProt P05091); test: qHTS for Inhibitors of the Aldehyde Dehydrogenase Family (ALDH2) Primary screen (AID 2061308);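 further: plate controls were vehicle for no effect and reference inhibitor for full effect; nearly all actives have a fitted effect of over 55% in size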
[3] = biological target: Retinaldehyde dehydrogenase 3 (Homo sapiens) (UniProt P47895); test: qHTS for Inhibitors of the Aldehyde Dehydrogenase Family (ALDH1A3) Validation screen (AID 2061312); further: on the % scale 0 is the no-effect control and ±100 the full control effect; nearly all actives have a fitted effect of over 45% in size
[4] = biological target: Retinaldehyde dehydrogenase 3 (Homo sapiens) (UniProt P47895); test: qHTS for Inhibitors of the Aldehyde Dehydrogenase Family (ALDH1A3) Primary screen (AID 2061315);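 further: plate controls were DMSO vehicle for no effect and reference inhibitor for full effect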

Cc1cccc2c1NC(=O)C2(c1ccc(O)cc1)c1ccc(O)cc1
inactive: Potency [2] | Potency [3] | Potency [4]
active: Potency [1] 0.213 µM

CNS(=O)(=O)CC1CCC(N(C)c2ncnc3[nH]ccc23)CC1 (stereo not given)
inactive: activation [1] -0.477% | Potency [2] | Potency [3] | Potency [4]

Cc1nc2n(c(=O)c1CCN1CCC(c3noc4cc(F)ccc34)CC1)CCC[C@H]2O
inactive: activation [1] 9.21% and -6.21% | Potency [2] | Potency [3] | Potency [4]

Cc1ccc(COC(=O)N2CC[C@@H](CNc3ncccn3)[C@@H](F)C2)cc1
inactive: activation [1] 1.91% | Potency [2] | Potency [3] | Potency [4]

CCCCOC(=O)NC(=O)C1c2ccccc2Oc2ccccc21
inactive: activation [1] -11.5% | Potency [2] | Potency [3] | Potency [4]

O=C(OC1CN2CCC1CC2)N1CCc2ccccc2C1c1ccccc1 (stereo not given)
inactive: activation [1] -3.82% | Potency [2] | Potency [3] | Potency [4]

CN(C)CCC(CSc1ccccc1)Nc1ccc(S(=O)(=O)NC(=O)c2ccc(N3CCN(Cc4ccccc4-c4ccc(Cl)cc4)CC3)cc2)cc1[N+](=O)[O-] (stereo not given)
active: Potency [1] 16.9 µM
inactive: Potency [2] | Potency [3] | Potency [4]

CCn1c(=O)n([C@H]2CCCN(c3nccc(-c4cc5ccccc5o4)n3)C2)c2ccccc21
inactive: activation [1] -7.16% | Potency [2] | Potency [3] | Potency [4]

CC(C)(C)c1ccc(S(=O)(=O)NCc2ccc(C(=O)Nc3cccnc3)cc2)cc1
inactive: activation [1] 1.91% | Potency [2] | Potency [3] | Potency [4]

COc1ccc(-c2csc(NC(=O)[C@H]3CCCCN3S(=O)(=O)c3ccc(C)cc3)n2)cc1
inactive: activation [1] -8.59% | Potency [2] | Potency [3] | Potency [4]

CC(=O)Nc1cccc(Nc2ncnc(N3CCC(OCc4ccc(OC(F)(F)F)cc4)CC3)n2)c1C
inactive: activation [1] -6.21% | Potency [2] | Potency [3] | Potency [4]

Cc1ccc(N2CCN(CCC3NC(=O)c4ccccc43)CC2)cc1C (stereo not given)
inactive: activation [1] -7.16% | Potency [2] | Potency [3] | Potency [4]

CC(C)n1c(=O)c(C(=O)NC2CC3CCC(C2)N3C[C@@H](O)CN(C)S(C)(=O)=O)cc2ccccc21 (stereo not given in full)
inactive: activation [1] -10.5% | Potency [2] | Potency [3] | Potency [4]

Cc1cc(-c2nc(-c3ccc(OC(F)(F)F)cc3)no2)nn1Cc1ccnc(N2CCN(C3CC3)CC2)c1
inactive: activation [1] -0.955% | Potency [2] | Potency [3] | Potency [4]

OC1(c2ccc(Cl)c(C(F)(F)F)c2)CCN(CCCC(c2ccc(F)cc2)c2ccc(F)cc2)CC1
inactive: activation [1] 13% | Potency [2] | Potency [3] | Potency [4]
